# PubChem BioAssay (Tox21)
# Records with an inconclusive call do not appear. Where a call stands in place of a potency, no number is given. Active and inactive are the calls of the source. Calls follow the shape of the dose curve; as a rule, active = well fitted curve in the direction sought with a large enough effect in the repeat runs; inconclusive = weak or mixed curves; inactive = no such curve, though single readings can be large; an effect the other way counts as inactive or inconclusive.
# Assay: A CellTox Green Cytotoxicity Assay to monitor cytotoxicity in HEK293 cells - 24 hour (AID 1224875); also: nearly all actives have a fitted effect of over 45% in size
# Conditions: CellTox Green fluorescence; series mostly up to 76.8 µM
# How it was run: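 Nonlytic real-time cytotoxicity: HEK293 + CellTox Green reagent plated, 5 h preincubation, pintool compound addition (23 nL in DMSO), 37 C for 40 h, fluorescence measured at successive time points.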
row,Compound,Potency
1,Cn1cnc2c1c(=O)[nH]c(=O)n2C,inactive
2,CN/C(=C\[N+](=O)[O-])NCCSCc1ccc(CN(C)C)o1,inactive
3,CC(=O)c1ccc(S(=O)(=O)NC(=O)NC2CCCCC2)cc1,inactive
4,Cc1cccc2ccccc12,inactive
5,CCOC(=O)C(C)(C)Oc1ccc(Cl)cc1,inactive
6,NC(=O)NO,inactive
7,COCC(C)N (stereo not given),inactive
8,COC(=O)c1ccc(C=O)cc1,inactive
9,O=C1OC(c2ccc(O)cc2)(c2ccc(O)cc2)c2ccccc21,inactive
10,CCCCOCCOCCSC#N,inactive
11,Cc1c(N(C)CS(=O)(=O)O)c(=O)n(-c2ccccc2)n1C,inactive
12,O=C(O)CCCCC1CCSS1 (stereo not given),inactive
13,CC(C)(C)NCC(O)c1ccc(O)c(CO)c1 (stereo not given),inactive
14,O=C(O)Cc1cccc2ccccc12,inactive
15,CC1=C(/C=C/C(C)=C/C=C/C(C)=C/C(=O)O)C(C)(C)CCC1,inactive
16,C[C@]12C[C@H](O)[C@H]3[C@@H](CCC4=CC(=O)CC[C@@]43C)[C@@H]1CC[C@@H]2C(=O)CO,inactive
17,CCCCOCCOCCOC(C)=O,inactive
18,COc1ccccc1NC(=O)CC(C)=O,inactive
19,CCCCOC(=O)CCCCCCCCC(=O)OCCCC,inactive
20,Cc1cccc(C)c1O,inactive
21,NC(=O)OCC(COC(N)=O)c1ccccc1,inactive
22,COc1cc(O)c(C(=O)c2ccccc2)cc1S(=O)(=O)O,inactive
23,C#C[C@]1(O)CC[C@H]2[C@@H]3CCc4cc(O)ccc4[C@H]3CC[C@@]21C,inactive
24,CCN(CC)CCOC(=O)c1ccc(N)cc1,inactive
25,N[C@@H](Cc1c[nH]c2ccccc12)C(=O)O,inactive
26,CCN1CCCC1=O,inactive
27,Nc1cccc(N)c1,inactive
28,CC(=O)Oc1ccccc1C(=O)O,inactive
29,COCCOCCOC,inactive
30,CC(=O)OC/C=C(C)/C=C/C=C(C)/C=C/C1=C(C)CCCC1(C)C,inactive

# Assay: A CellTox Green Cytotoxicity Assay to monitor cytotoxicity in HepG2 cells - 16 hour (AID 1224876); also: nearly all actives have a fitted effect of over 45% in size
# Conditions: CellTox Green fluorescence; series mostly up to 76.8 µM
# How it was run: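 Read-out is fluorescence of a cyanine dye excluded from live cells that stains DNA of dead HepG2 cells, with signal proportional to cytotoxicity. Plates were read at 0, 8, 16, 24, 32 and 40 h after compound addition.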
row,Compound,Potency
1,Cn1cnc2c1c(=O)[nH]c(=O)n2C,inactive
2,CN/C(=C\[N+](=O)[O-])NCCSCc1ccc(CN(C)C)o1,inactive
3,CC(=O)c1ccc(S(=O)(=O)NC(=O)NC2CCCCC2)cc1,inactive
4,Cc1cccc2ccccc12,inactive
5,CCOC(=O)C(C)(C)Oc1ccc(Cl)cc1,inactive
6,NC(=O)NO,inactive
7,COCC(C)N (stereo not given),inactive
8,COC(=O)c1ccc(C=O)cc1,inactive
9,O=C1OC(c2ccc(O)cc2)(c2ccc(O)cc2)c2ccccc21,inactive
10,CCCCOCCOCCSC#N,inactive
11,Cc1c(N(C)CS(=O)(=O)O)c(=O)n(-c2ccccc2)n1C,inactive
12,O=C(O)CCCCC1CCSS1 (stereo not given),inactive
13,CC(C)(C)NCC(O)c1ccc(O)c(CO)c1 (stereo not given),inactive
14,O=C(O)Cc1cccc2ccccc12,inactive
15,CC1=C(/C=C/C(C)=C/C=C/C(C)=C/C(=O)O)C(C)(C)CCC1,inactive
16,C[C@]12C[C@H](O)[C@H]3[C@@H](CCC4=CC(=O)CC[C@@]43C)[C@@H]1CC[C@@H]2C(=O)CO,inactive
17,CCCCOCCOCCOC(C)=O,inactive
18,COc1ccccc1NC(=O)CC(C)=O,inactive
19,CCCCOC(=O)CCCCCCCCC(=O)OCCCC,inactive
20,Cc1cccc(C)c1O,inactive
21,NC(=O)OCC(COC(N)=O)c1ccccc1,inactive
22,COc1cc(O)c(C(=O)c2ccccc2)cc1S(=O)(=O)O,inactive
23,C#C[C@]1(O)CC[C@H]2[C@@H]3CCc4cc(O)ccc4[C@H]3CC[C@@]21C,inactive
24,CCN(CC)CCOC(=O)c1ccc(N)cc1,inactive
25,N[C@@H](Cc1c[nH]c2ccccc12)C(=O)O,inactive
26,CCN1CCCC1=O,inactive
27,Nc1cccc(N)c1,inactive
28,CC(=O)Oc1ccccc1C(=O)O,inactive
29,COCCOCCOC,inactive
30,CC(=O)OC/C=C(C)/C=C/C=C(C)/C=C/C1=C(C)CCCC1(C)C,inactive

# Assay: qHTS RealTime-Glo MT Cell Viability Assay in HepG2 cells - 32 hour (AID 1224877); also: nearly all actives have a fitted effect of over 55% in size
# Conditions: RealTime-Glo luminescence; series mostly up to 76.8 µM
# How it was run: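 Luminescence read-out: viable HepG2 cells reduce a prosubstrate to a NanoLuc substrate, giving a signal proportional to live cell number. Reads taken at 0, 8, 16, 24, 32 and 40 h of compound exposure at 37 C.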
row,Compound,outcome
1,Cn1cnc2c1c(=O)[nH]c(=O)n2C,inactive
2,CN/C(=C\[N+](=O)[O-])NCCSCc1ccc(CN(C)C)o1,inactive
3,CC(=O)c1ccc(S(=O)(=O)NC(=O)NC2CCCCC2)cc1,inactive
4,Cc1cccc2ccccc12,inactive
5,CCOC(=O)C(C)(C)Oc1ccc(Cl)cc1,inactive
6,NC(=O)NO,inactive
7,COCC(C)N (stereo not given),inactive
8,COC(=O)c1ccc(C=O)cc1,inactive
9,O=C1OC(c2ccc(O)cc2)(c2ccc(O)cc2)c2ccccc21,inactive
10,CCCCOCCOCCSC#N,inactive
11,Cc1c(N(C)CS(=O)(=O)O)c(=O)n(-c2ccccc2)n1C,inactive
12,O=C(O)CCCCC1CCSS1 (stereo not given),inactive
13,CC(C)(C)NCC(O)c1ccc(O)c(CO)c1 (stereo not given),inactive
14,O=C(O)Cc1cccc2ccccc12,inactive
15,CC1=C(/C=C/C(C)=C/C=C/C(C)=C/C(=O)O)C(C)(C)CCC1,inactive
16,C[C@]12C[C@H](O)[C@H]3[C@@H](CCC4=CC(=O)CC[C@@]43C)[C@@H]1CC[C@@H]2C(=O)CO,inactive
17,CCCCOCCOCCOC(C)=O,inactive
18,COc1ccccc1NC(=O)CC(C)=O,inactive
19,CCCCOC(=O)CCCCCCCCC(=O)OCCCC,inactive
20,Cc1cccc(C)c1O,inactive
21,NC(=O)OCC(COC(N)=O)c1ccccc1,inactive
22,COc1cc(O)c(C(=O)c2ccccc2)cc1S(=O)(=O)O,inactive
23,C#C[C@]1(O)CC[C@H]2[C@@H]3CCc4cc(O)ccc4[C@H]3CC[C@@]21C,inactive
24,CCN(CC)CCOC(=O)c1ccc(N)cc1,inactive
25,N[C@@H](Cc1c[nH]c2ccccc12)C(=O)O,inactive
26,CCN1CCCC1=O,inactive
27,Nc1cccc(N)c1,inactive
28,CC(=O)Oc1ccccc1C(=O)O,inactive
29,COCCOCCOC,inactive
30,CC(=O)OC/C=C(C)/C=C/C=C(C)/C=C/C1=C(C)CCCC1(C)C,inactive
